# Experimental data taken from article PMC7862700, “An all-to-all approach to the identification of sequence-specific readers for epigenetic DNA modifications on cytosine”.
# What was measured:
# Experiment in all cases: DAPPL (digital affinity profiling via proximity ligation, sequencing); 10 mM Tris-HCl pH 7.5, 50 mM NaCl, 1 mM DTT, 4% glycerol, room temperature, 30 min; GST-TFs on glutathione beads, 16-mer random dsDNA library, 0.1% formaldehyde crosslink after washing; high values mean tight binding
# Settings in all cases: protein: recombinant; tags: N-terminal GST; dsDNA, one strand shown
# [1] = target: T1, FLI1 (Homo sapiens, UniProt Q01543 1-452)
# T1 sequence: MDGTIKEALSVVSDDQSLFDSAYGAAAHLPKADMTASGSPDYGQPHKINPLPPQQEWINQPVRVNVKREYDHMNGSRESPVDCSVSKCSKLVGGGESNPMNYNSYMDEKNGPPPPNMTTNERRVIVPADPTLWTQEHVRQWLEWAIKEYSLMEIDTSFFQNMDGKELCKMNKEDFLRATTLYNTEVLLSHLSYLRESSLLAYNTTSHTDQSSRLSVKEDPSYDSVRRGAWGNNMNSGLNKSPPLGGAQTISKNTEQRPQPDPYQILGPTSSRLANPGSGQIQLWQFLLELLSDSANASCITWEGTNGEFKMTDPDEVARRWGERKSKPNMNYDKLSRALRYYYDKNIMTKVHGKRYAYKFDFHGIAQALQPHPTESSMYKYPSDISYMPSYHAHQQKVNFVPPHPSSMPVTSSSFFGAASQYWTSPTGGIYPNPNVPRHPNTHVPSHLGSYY
# Method in brief: (§1)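 Each value of binding signal is a hexamer's read frequency for a factor divided by the same hexamer's frequency in the tag-only sample. Barcoded, bead-captured GST fusions of human transcription factors made in yeast were pooled with that sample and incubated with 200 nmole of a random double-stranded 16-mer DNA library in Tris/NaCl/DTT/glycerol buffer at room temperature for 30 min. Washing, 0.1% formaldehyde crosslinking, proximity ligation, PCR and Illumina NextSeq500 sequencing followed.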
# [2] = target: T2, ELK1 (Homo sapiens, UniProt P19419 1-428)
# T2 sequence: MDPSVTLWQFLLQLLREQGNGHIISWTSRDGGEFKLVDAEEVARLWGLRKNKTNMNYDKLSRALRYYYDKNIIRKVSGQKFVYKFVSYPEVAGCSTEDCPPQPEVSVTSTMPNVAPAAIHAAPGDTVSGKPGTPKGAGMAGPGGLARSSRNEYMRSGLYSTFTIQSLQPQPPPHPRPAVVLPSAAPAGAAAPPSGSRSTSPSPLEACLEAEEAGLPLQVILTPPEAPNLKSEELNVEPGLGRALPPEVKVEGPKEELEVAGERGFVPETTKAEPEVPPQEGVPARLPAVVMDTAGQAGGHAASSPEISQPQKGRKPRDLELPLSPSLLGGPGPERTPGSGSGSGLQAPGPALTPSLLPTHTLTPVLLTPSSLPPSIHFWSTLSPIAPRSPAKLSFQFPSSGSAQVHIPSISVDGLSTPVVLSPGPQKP
# Method in brief: as §1
# [3] = target: T3, GABPA (Homo sapiens, UniProt Q06546 1-454)
# T3 sequence: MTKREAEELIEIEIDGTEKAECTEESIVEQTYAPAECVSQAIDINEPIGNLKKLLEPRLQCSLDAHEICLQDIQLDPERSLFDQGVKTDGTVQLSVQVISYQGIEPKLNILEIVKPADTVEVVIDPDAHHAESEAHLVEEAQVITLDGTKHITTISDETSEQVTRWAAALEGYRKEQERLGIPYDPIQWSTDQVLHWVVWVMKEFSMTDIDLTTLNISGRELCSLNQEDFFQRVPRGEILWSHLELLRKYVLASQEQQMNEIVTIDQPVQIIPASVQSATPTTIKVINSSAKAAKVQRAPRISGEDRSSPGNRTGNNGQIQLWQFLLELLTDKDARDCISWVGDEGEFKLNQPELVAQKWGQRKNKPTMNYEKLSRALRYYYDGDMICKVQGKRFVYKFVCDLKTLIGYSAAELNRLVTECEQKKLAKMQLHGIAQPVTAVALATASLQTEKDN
# Method in brief: as §1
# [4] = target: T4, ERG (Homo sapiens, UniProt P11308 1-479)
# T4 sequence: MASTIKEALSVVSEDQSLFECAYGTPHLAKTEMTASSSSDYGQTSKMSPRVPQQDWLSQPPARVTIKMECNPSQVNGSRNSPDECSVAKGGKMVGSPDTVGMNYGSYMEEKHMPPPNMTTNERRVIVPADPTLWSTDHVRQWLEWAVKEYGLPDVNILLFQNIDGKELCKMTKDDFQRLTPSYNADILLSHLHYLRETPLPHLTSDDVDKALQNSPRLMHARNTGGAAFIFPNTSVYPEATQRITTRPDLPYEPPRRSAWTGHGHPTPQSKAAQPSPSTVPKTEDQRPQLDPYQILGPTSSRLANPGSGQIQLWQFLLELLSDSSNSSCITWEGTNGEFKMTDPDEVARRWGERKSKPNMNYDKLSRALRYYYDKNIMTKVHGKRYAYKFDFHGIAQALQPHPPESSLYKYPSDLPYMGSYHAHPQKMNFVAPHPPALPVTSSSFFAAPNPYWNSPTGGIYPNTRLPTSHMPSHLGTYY
# Method in brief: as §1
# [5] = target: ELF1 (Homo sapiens, UniProt P32519 1-619)
# Method in brief: as §1
# [6] = target: T5, EHF (Homo sapiens, UniProt Q9NZC4 1-300)
# T5 sequence: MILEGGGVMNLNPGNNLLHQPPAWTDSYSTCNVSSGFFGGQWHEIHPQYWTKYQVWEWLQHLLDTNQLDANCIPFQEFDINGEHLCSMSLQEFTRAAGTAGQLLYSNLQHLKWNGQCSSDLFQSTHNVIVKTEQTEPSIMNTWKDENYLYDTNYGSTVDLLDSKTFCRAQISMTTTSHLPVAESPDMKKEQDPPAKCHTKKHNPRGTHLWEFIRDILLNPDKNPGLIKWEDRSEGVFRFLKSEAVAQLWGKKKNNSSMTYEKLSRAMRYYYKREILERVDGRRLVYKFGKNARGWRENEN
# Method in brief: as §1
# [7] = target: SPI1 (Homo sapiens, UniProt P17947 1-270)
# Method in brief: as §1
# [8] = target: SPIB (Homo sapiens, UniProt Q01892 1-262)
# Method in brief: as §1
# [9] = target: T6, ELK3 (Homo sapiens, UniProt P41970 1-407)
# T6 sequence: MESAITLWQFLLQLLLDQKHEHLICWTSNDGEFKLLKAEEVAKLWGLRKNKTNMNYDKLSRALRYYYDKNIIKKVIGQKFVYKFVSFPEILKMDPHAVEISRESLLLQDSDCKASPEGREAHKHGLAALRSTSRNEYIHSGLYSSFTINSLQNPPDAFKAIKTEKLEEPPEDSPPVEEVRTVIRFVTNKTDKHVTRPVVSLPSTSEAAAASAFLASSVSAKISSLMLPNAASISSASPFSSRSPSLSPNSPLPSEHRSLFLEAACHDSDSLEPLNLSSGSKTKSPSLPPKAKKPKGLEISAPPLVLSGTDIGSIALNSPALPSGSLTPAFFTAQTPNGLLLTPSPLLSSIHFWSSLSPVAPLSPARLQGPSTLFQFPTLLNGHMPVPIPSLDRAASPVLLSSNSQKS
# Method in brief: as §1
# Sequence of SPIB (Q01892 whole entry): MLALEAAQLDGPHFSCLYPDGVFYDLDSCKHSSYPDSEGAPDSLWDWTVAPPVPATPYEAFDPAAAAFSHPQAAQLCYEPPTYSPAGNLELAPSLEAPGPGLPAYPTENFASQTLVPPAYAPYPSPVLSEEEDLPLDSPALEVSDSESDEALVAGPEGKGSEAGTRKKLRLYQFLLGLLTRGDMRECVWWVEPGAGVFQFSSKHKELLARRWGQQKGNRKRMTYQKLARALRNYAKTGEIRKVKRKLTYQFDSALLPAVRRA
# Sequence of ELF1 (P32519 whole entry): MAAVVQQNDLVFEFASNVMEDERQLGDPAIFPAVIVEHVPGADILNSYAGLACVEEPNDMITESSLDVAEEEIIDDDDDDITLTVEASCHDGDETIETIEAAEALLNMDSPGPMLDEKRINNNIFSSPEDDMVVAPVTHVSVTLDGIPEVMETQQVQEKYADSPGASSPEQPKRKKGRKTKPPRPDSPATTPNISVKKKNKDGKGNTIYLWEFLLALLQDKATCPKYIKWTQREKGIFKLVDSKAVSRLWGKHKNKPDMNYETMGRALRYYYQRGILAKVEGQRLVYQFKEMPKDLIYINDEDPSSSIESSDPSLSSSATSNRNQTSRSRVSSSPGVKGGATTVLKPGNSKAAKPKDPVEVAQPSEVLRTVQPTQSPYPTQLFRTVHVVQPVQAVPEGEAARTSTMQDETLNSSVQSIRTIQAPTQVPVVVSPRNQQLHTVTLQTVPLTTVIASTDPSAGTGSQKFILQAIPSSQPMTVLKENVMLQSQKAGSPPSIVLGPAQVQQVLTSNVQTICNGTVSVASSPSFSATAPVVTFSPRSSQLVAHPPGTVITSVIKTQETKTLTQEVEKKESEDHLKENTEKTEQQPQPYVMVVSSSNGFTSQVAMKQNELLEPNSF
sequence,measurement,setting,value
CCGCTC,binding signal,[1],"1.53 fold enrichment (6-mer frequency, TF over GST control)"
same,binding signal,[2],"1.52 fold enrichment (6-mer frequency, TF over GST control)"
same,binding signal,[3],"1.39 fold enrichment (6-mer frequency, TF over GST control)"
same,binding signal,[4],"1.47 fold enrichment (6-mer frequency, TF over GST control)"
same,binding signal,[5],"1.58 fold enrichment (6-mer frequency, TF over GST control)"
same,binding signal,[6],"1.54 fold enrichment (6-mer frequency, TF over GST control)"
same,binding signal,[7],"1.48 fold enrichment (6-mer frequency, TF over GST control)"
same,binding signal,[8],"1.59 fold enrichment (6-mer frequency, TF over GST control)"
same,binding signal,[9],"1.49 fold enrichment (6-mer frequency, TF over GST control)"
